# Source: PubChem BioAssay (National Center for Advancing Translational Sciences (NCATS))
# DT40 TDP1 no CPT = qHTS for Inhibitors of human tyrosyl-DNA phosphodiesterase 1 (TDP1): qHTS in cells in absence of CPT. DT40 Tdp1-/- hTDP1 cells, no CPT, ATP luminescence, 48 h. Potency, µM (doses to about 46.2 µM), inactives show at the highest dose activity change, negative = growth inhibition, most hits filed as inhibitors. 15% of 420,000 active; note: potency is the fitted concentration of half-maximal effect; nearly all actives have a fitted effect of over 55% in size
#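 Camptothecin absent (DMSO only). Human TDP1-complemented DT40 knockout cells, 400 cells/well, 37 °C for minimum 48 hr; ATP measured via CellTiter-Glo, 30 min dark incubation, luminescence.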
# IL-1B inflam inh = qHTS for Inhibitors of Inflammasome Signaling: IL-1-beta AlphaLISA Primary Screen | THP-1 LPS/ATP IL-1B secretion, AlphaLISA, 16 h; active compounds read low | activity change, % at 57.5 µM | 4.7% of 360,000 active; in the data active = activity change below about -50%; inconclusive = mostly about -30% to -49%
#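 THP-1 cells pretreated 1 hr with compounds (up to 57.5 uM final), then stimulated with LPS (250 ng/mL final) plus ATP (1.25 mM final); secreted IL-1B measured by AlphaLISA after 16 hr, decreased signal indicating inhibition.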
# RORg inh = qHTS for inhibitors of ROR gamma transcriptional activity | Nuclear receptor ROR-gamma (Mus musculus), P51450 | Drosophila S2 Gal4-RORgamma UAS-luciferase reporter, 20 h | Potency, µM (top dose mostly 53.6 µM), for inactives: top-dose activity change, negative = inhibition, hits mostly inhibitors | 5.4% of 310,000 active | AID 2551, 2010; note: potency is the fitted concentration of half-maximal effect; nearly all actives have a fitted effect of over 60% in size
# Target sequence (P51450 whole entry, looked up, the tested form may be a part): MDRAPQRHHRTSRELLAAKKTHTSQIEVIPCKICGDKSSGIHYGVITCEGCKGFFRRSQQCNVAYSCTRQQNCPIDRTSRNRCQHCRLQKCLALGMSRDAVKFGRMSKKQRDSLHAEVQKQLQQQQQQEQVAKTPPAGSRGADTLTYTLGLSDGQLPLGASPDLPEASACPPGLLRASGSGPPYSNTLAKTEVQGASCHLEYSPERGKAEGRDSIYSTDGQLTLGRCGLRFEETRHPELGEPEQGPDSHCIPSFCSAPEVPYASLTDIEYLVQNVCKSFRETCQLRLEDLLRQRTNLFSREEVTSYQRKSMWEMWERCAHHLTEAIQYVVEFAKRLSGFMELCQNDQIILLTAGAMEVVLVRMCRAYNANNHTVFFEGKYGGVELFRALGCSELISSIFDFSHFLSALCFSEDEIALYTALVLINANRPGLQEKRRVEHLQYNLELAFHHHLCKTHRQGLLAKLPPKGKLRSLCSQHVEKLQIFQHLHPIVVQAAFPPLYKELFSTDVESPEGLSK
#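 Using a luciferase readout, inhibitors were identified by reduced reporter activity in Drosophila cells coexpressing a copper-inducible Gal4–ROR gamma fusion and UAS-driven Photinus luciferase, incubated 20 hr after 700 uM copper sulfate.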
# LDHA block = qHTS assay for inhibitors of human lactate dehydrogenase; L-lactate dehydrogenase A chain (Homo sapiens), P00338; purified LDHA, NADH/diaphorase-resazurin fluorescence; active compounds read low; activity change, % (values are at about 110 or 230 µM); 0.15% of 480,000 active; AID 1347041, 2019; in the data active = activity change below about -30%; inconclusive = mostly about -25% to -30%;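 note: plate controls were DMSO wells for no effect and wells without enzyme for full effect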
#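 Resorufin fluorescence (ex540/em590), read at 0 and 20 min after diaphorase/resazurin addition, reports the NADH left after a 5 min room-temperature reaction of 2 nM human LDH5 with 0.06 mM NADH and 0.2 mM pyruvate.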
# VP16 counter = VP16 counterscreen qHTS for inhibitors of ROR gamma transcriptional activity; Drosophila S2 Gal4-VP16 UAS-luciferase, luminescence, 20 h; Potency, µM (series often up to 53.6 µM), for inactives: at the top dose activity, negative = inhibition, hits mostly inhibitors; 3.5% of 310,000 active; AID 2546, 2010;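 note: Gal4-VP16 expression switched on by copper sulfate through the metallothionein promoter; potency is the fitted concentration of half-maximal effect; nearly all actives have a fitted effect of over 50% in size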
# TDP1 cell CPT = qHTS for Inhibitors of human tyrosyl-DNA phosphodiesterase 1 (TDP1): qHTS in cells in presence of CPT; chicken DT40 Tdp1-/-;hTDP1 cells + 20 nM CPT, ATP luminescence, 48 h; Potency, µM (series often up to 46.2 µM), for the others: at the top dose activity change, negative = growth inhibition, actives largely listed as inhibitors; 12% of 420,000 active; AID 686979, 2013; note: potency is the fitted concentration of half-maximal effect; nearly all actives have a fitted effect of over 55% in size
#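 Cell growth measured by CellTiter-Glo luminescence after a minimum 48 h, 37 C compound exposure with 20 nM CPT in Tdp1-knockout DT40 cells stably expressing hTDP1, seeded 400/well; qHTS titration format.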
# Active calls of the source: *; ? = inconclusive; / = no result shown; [ ] = another dose, or the depositor's remark. In the library only some 18% were active in any assay of this set; here they are far more common. Unless noted, calls come from the whole dose curve; as a rule, active = well fitted curve in the direction sought with a large enough effect; inconclusive = small, poorly fitted or top-dose-only effect, or another doubt; inactive = no such curve, though single readings can be large; an effect the other way counts as inactive or inconclusive. Unless noted, % is set by controls: 0 for no effect and ±100 for the full control effect.
SMILES,DT40 TDP1 no CPT,IL-1B inflam inh,RORg inh,LDHA block,VP16 counter,TDP1 cell CPT
COc1ccc(Nc2nc(Cl)nc(Nc3cccc([N+](=O)[O-])c3)n2)cc1,/,/,/,6,/,/
C=CCn1c(SCC(=O)c2ccc(O)c(O)c2)nnc1-c1cccc(C)c1,18µM*,-17,/,11,/,16µM*
CS(=O)(=O)c1ccc([C@@H](O)[C@@H](COC(=O)CN)NC(=O)C(Cl)Cl)cc1,3.8µM*,/,25%,/,-6%,6.7µM*
Nc1nn(-c2ccccc2)c(N)c1N=Nc1ccccc1F,13µM*,-54*,-36%,-5,-19%,9.2µM*
C#C[C@]1(O)CC[C@H]2[C@H]3CCc4cc(O)ccc4[C@@H]3CC[C@@]21C,/,/,-1%,/,3%,/
Cc1ccccc1OCC(=O)Nc1cc(C)c(O)c(-c2nc3ccccc3o2)c1,?,/,/,1,/,10µM*
NC(CO)C(=O)NNCc1ccc(O)c(O)c1O (stereo unspecified),4.6µM*,13,-13%,4,-5%,3.7µM*
COc1ccc(/C=C2\SC(=S)N(CCC(=O)NCCCn3ccnc3)C2=O)cc1,16µM*,-27,7%,2,9%,?
COc1cccc(C(=O)Nc2ccc3c(c2)CCCN3C(=O)c2cccs2)c1OC,13µM*,?,25%,1,-5%,16µM*
C=CCNC(=O)c1nc(-c2ccc3[nH]ccc3c2)no1,/,/,/,1,/,/
CSc1ccc(-c2sc(Nc3ccccc3)n[n+]2-c2ccccc2)cc1,?,-11,-6%,-4,-10%,16µM*
COC[C@H]1CCCN1[C@H]1CS(=O)(=O)N[C@@H]1COCc1ccccc1,1%,-12,/,-7,/,2%
CCOC(=O)C1CCN(c2ncnc3c2[nH]c2cccc(OC)c23)CC1,26µM*,?,26%,1,-11%,?
COc1ccc(-n2nc(C(=O)NCC(=O)N3CCCC(C)C3)c3ccccc3c2=O)cc1 (stereo unspecified),21µM*,-10,44%,-1,-4%,-14%
COc1ccccc1/C=N/NC(=O)CSc1ccc2ccccc2n1,?,42,-27%,-16,0%,?
Fc1ccc(-c2noc3ncnc(N4CCN(c5ccccc5)CC4)c23)cc1,?,/,/,-1,/,?
COc1cc(NC(=O)C(Cc2ccccc2)NS(=O)(=O)c2cccs2)cc(OC)c1 (stereo unspecified),-28%,/,/,2,/,23µM*
O=C(CN1C(=O)S/C(=C\c2cccc(Cl)c2)C1=O)NC1C=CS(=O)(=O)C1 (stereo unspecified),-17%,-67*,7.9µM*,-6,-1%,?
COc1ccc(C(O)c2nc(-c3ccccc3)cs2)cc1 (stereo unspecified),10µM*,7,/,-5,/,13µM*
Cc1c(NC(=O)C2(c3ccccc3)CC2)cccc1C(=O)N1CCc2sccc2C1,/,/,/,-1,/,/
CC(C)CN1CCN(Cc2cnc(-c3ccc(Cl)cc3)nc2)CC1CCO (stereo unspecified),?,15,18%,-5,6%,?
CC1CC(C)CN(C(=O)c2cccc(S(=O)(=O)N(C)c3ccccc3)c2)C1 (stereo unspecified),5.8µM*,3,/,-14,/,8.2µM*
Cc1cc(C(=O)N2CCN(S(=O)(=O)c3ccccc3F)CC2)c(C)o1,?,1,13µM*,-6,7%,?
O=C(c1nn2c(C(F)(F)F)cc(-c3ccco3)nc2c1Br)N1CCCc2ccccc21,12µM*,6,17%,-13,-8%,16µM*
COc1ccc(-c2csc(C(O)c3ccc(OC)cc3)n2)cc1 (stereo unspecified),?,14,/,-4,/,?
SMILES,DT40 TDP1 no CPT,IL-1B inflam inh,RORg inh,LDHA block,VP16 counter,TDP1 cell CPT
C=CCN(CC=C)S(=O)(=O)c1ccc(NC(=S)NC(=O)/C=C/c2cccc3ccccc23)cc1,?,-15,2.2µM*,-11,?,?
NC(=O)c1sc2nc(-c3ccccc3)ccc2c1N,5%,-11,?,0,-9%,18%
Cc1ccc(S(=O)(=O)N2CCOC2CNC(=O)C(=O)NCc2ccco2)cc1 (stereo unspecified),-7%,-2,40%,3,29%,3%
CC(=O)Nc1ccc(-c2csc(Nc3cccc4ccccc34)n2)cc1,/,/,/,-4,/,/
CC1=NN(c2nc(C)cc(C)n2)C(=O)C1CCC(C)C (stereo unspecified),?,-10,2µM*,1,7.9µM*,?
O=C(Nc1ccc2oc(-c3ccc(Br)cc3)nc2c1)c1ccc2c(c1)OCO2,/,/,/,-1,/,/
Cc1c(/C=N/NC(=O)c2cccnc2)c2ccccc2n1Cc1ccccc1,7.3µM*,56,1%,0,-12%,12µM*
COc1cc(OC)c(NC(=O)N2CCc3c([nH]c4ccccc34)C2c2ccccc2F)cc1Cl (stereo unspecified),23µM*,/,/,6,/,18µM*
CSCc1ccc(C(=O)Nc2ccc(F)cc2)o1,/,/,/,-2,/,/
Cn1c(=S)c2[nH]c(SCc3cccnc3)nc2n(C)c1=O,?,43,/,-7,/,?
CC1=C(C(=O)Nc2ccc(C(=O)NCCc3cccs3)cc2)SCCO1,/,/,/,1,/,/
O/N=C(/C[n+]1cccc(Br)c1)c1ccc2ccccc2c1,13µM*,/,/,-20,/,?
Cc1[nH]c2ccccc2c1C(=O)CSc1nnnn1CC(C)C,/,/,/,-2,/,/
O=C(c1n[nH]c(=O)c2ccccc12)N1CCN(S(=O)(=O)c2ccccc2Cl)CC1,?,-9,/,-3,/,?
CC(C#N)OC(=O)c1ccc(CNC(=O)OC(C)(C)C)cc1 (stereo unspecified),/,/,/,2,/,/
C=C(C)CSc1nc2c(c(=O)n(C)c(=O)n2C)n1CCCc1ccccc1,/,/,/,10,/,/
Cc1cccc(C(C)C)c1NC(=O)c1ccc2ccccc2n1,/,/,/,3,/,/
Cc1ccc(COC(=O)Cc2coc3cc(O)ccc23)cc1,0%,1,5.6µM*,0,7.1µM*,?
